Source: PubChem BioAssay (NCATS)
Inconclusive results are not listed. Entries that show only a call come without a potency. Active and inactive are the calls of the source. Calls follow the shape of the dose curve; as a rule, active = well fitted inhibition curve with a large enough effect; inconclusive = small, poorly fitted or top-dose-only effect; inactive = flat fitted curve, though single readings scatter.

tested on: AA1029; experiment: qHTS profiling for inhibitors of Plasmodium falciparum proliferation (AID 504749); also: nearly all actives have a fitted effect of over 60% in size; settings: P. falciparum in erythrocytes, SYBR Green DNA, 72 h; series mostly up to 28.7 µM
Method in brief: (§1)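 SYBR Green fluorescence of parasite DNA, read after lysis and overnight dark incubation, measured growth over 72 h in erythrocyte culture at 0.3% parasitemia and 2.5% hematocrit. Data normalised to DMSO and 0.29 uM artemisinin, with plate-drift correction.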
Potency is read from the fitted curve at half-maximal effect.

| SMILES | Potency |
| --- | --- |
| N[C@@H]1CONC1=O | inactive |
| O=c1[nH]cnc2[nH]ncc12 | inactive |
| CC(C[N+](C)(C)C)OC(N)=O (stereo not given) | inactive |
| Cc1[nH]c(=O)c(C#N)cc1-c1ccncc1 | inactive |
| O=NN(CCCl)C(=O)NCCCl | inactive |
| C#Cc1cccc(Nc2ncnc3cc(OCCOC)c(OCCOC)cc23)c1 | 8.91 µM (active) |
| NS(=O)(=O)c1cc2c(cc1Cl)NC=NS2(=O)=O | inactive |
| CC(c1cc2ccccc2s1)N(O)C(N)=O (stereo not given) | inactive |
| NCCCC(N)(C(=O)O)C(F)F (stereo not given) | inactive |
| CNC[C@H](O)c1cccc(O)c1 | inactive |
| CC(C)C[C@H](NC(=O)[C@@H](O)[C@H](N)Cc1ccccc1)C(=O)O | 5.62 µM (active) |
| CCCCNc1cc(C(=O)O)cc(S(N)(=O)=O)c1Oc1ccccc1 | inactive |
| NCCc1ccc(O)c(O)c1 | inactive |
| NC[C@H](O)c1ccc(O)c(O)c1 | inactive |
| Nc1nc2c(ncn2COCCO)c(=O)[nH]1 | inactive |
| CCc1ccc(CCOc2ccc(CC3SC(=O)NC3=O)cc2)nc1 (stereo not given) | inactive |

tested on: AS120; experiment: as above; settings: P. falciparum in erythrocytes, SYBR Green DNA, 72 h; series mostly up to 28.7 µM
Method in brief: as §1

| SMILES | Potency |
| --- | --- |
| N[C@@H]1CONC1=O | inactive |
| O=c1[nH]cnc2[nH]ncc12 | inactive |
| CC(C[N+](C)(C)C)OC(N)=O (stereo not given) | inactive |
| Cc1[nH]c(=O)c(C#N)cc1-c1ccncc1 | inactive |
| C1COC(NC(C2CC2)C2CC2)=N1 | 12.6 µM (active) |
| O=NN(CCCl)C(=O)NCCCl | inactive |
| C#Cc1cccc(Nc2ncnc3cc(OCCOC)c(OCCOC)cc23)c1 | 11.2 µM (active) |
| NS(=O)(=O)c1cc2c(cc1Cl)NC=NS2(=O)=O | inactive |
| NCCCC(N)(C(=O)O)C(F)F (stereo not given) | inactive |
| CNC[C@H](O)c1cccc(O)c1 | inactive |
| CC(C)C[C@H](NC(=O)[C@@H](O)[C@H](N)Cc1ccccc1)C(=O)O | 6.31 µM (active) |
| CCCCNc1cc(C(=O)O)cc(S(N)(=O)=O)c1Oc1ccccc1 | inactive |
| NCCc1ccc(O)c(O)c1 | inactive |
| NC[C@H](O)c1ccc(O)c(O)c1 | inactive |
| Nc1nc2c(ncn2COCCO)c(=O)[nH]1 | inactive |
| CCc1ccc(CCOc2ccc(CC3SC(=O)NC3=O)cc2)nc1 (stereo not given) | inactive |

tested on: ATS189; experiment: as above; settings: P. falciparum in erythrocytes, SYBR Green DNA, 72 h; series mostly up to 28.7 µM
Method in brief: as §1

| SMILES | Potency |
| --- | --- |
| N[C@@H]1CONC1=O | inactive |
| O=c1[nH]cnc2[nH]ncc12 | inactive |
| CC(C[N+](C)(C)C)OC(N)=O (stereo not given) | inactive |
| Cc1[nH]c(=O)c(C#N)cc1-c1ccncc1 | inactive |
| C1COC(NC(C2CC2)C2CC2)=N1 | inactive |
| O=NN(CCCl)C(=O)NCCCl | inactive |
| NS(=O)(=O)c1cc2c(cc1Cl)NC=NS2(=O)=O | inactive |
| CC(c1cc2ccccc2s1)N(O)C(N)=O (stereo not given) | inactive |
| NCCCC(N)(C(=O)O)C(F)F (stereo not given) | inactive |
| CNC[C@H](O)c1cccc(O)c1 | inactive |
| CC(C)C[C@H](NC(=O)[C@@H](O)[C@H](N)Cc1ccccc1)C(=O)O | 8.91 µM (active) |
| CCCCNc1cc(C(=O)O)cc(S(N)(=O)=O)c1Oc1ccccc1 | inactive |
| NCCc1ccc(O)c(O)c1 | inactive |
| NC[C@H](O)c1ccc(O)c(O)c1 | inactive |
| Nc1nc2c(ncn2COCCO)c(=O)[nH]1 | inactive |
| CCc1ccc(CCOc2ccc(CC3SC(=O)NC3=O)cc2)nc1 (stereo not given) | inactive |

tested on: ATS95; experiment: as above; settings: P. falciparum in erythrocytes, SYBR Green DNA, 72 h; series mostly up to 28.7 µM
Method in brief: as §1

| SMILES | Potency |
| --- | --- |
| Cc1c(C)c2c(c(C)c1O)CCC(C)(COc1ccc(CC3SC(=O)NC3=O)cc1)O2 (stereo not given) | inactive |
| N[C@@H]1CONC1=O | inactive |
| O=c1[nH]cnc2[nH]ncc12 | inactive |
| CC(C[N+](C)(C)C)OC(N)=O (stereo not given) | inactive |
| Cc1[nH]c(=O)c(C#N)cc1-c1ccncc1 | inactive |
| O=NN(CCCl)C(=O)NCCCl | inactive |
| NS(=O)(=O)c1cc2c(cc1Cl)NC=NS2(=O)=O | inactive |
| CC(c1cc2ccccc2s1)N(O)C(N)=O (stereo not given) | inactive |
| NCCCC(N)(C(=O)O)C(F)F (stereo not given) | inactive |
| CNC[C@H](O)c1cccc(O)c1 | inactive |
| CC(C)C[C@H](NC(=O)[C@@H](O)[C@H](N)Cc1ccccc1)C(=O)O | 7.94 µM (active) |
| CCCCNc1cc(C(=O)O)cc(S(N)(=O)=O)c1Oc1ccccc1 | inactive |
| O=C1CCc2cc(OCCCCc3nnnn3C3CCCCC3)ccc2N1 | inactive |
| NC[C@H](O)c1ccc(O)c(O)c1 | inactive |
| Nc1nc2c(ncn2COCCO)c(=O)[nH]1 | inactive |
| CCc1ccc(CCOc2ccc(CC3SC(=O)NC3=O)cc2)nc1 (stereo not given) | inactive |

tested on: C2A; experiment: as above; settings: P. falciparum in erythrocytes, SYBR Green DNA, 72 h; series mostly up to 28.7 µM
Method in brief: as §1

| SMILES | Potency |
| --- | --- |
| Cc1c(C)c2c(c(C)c1O)CCC(C)(COc1ccc(CC3SC(=O)NC3=O)cc1)O2 (stereo not given) | inactive |
| N[C@@H]1CONC1=O | inactive |
| O=c1[nH]cnc2[nH]ncc12 | inactive |
| CC(C[N+](C)(C)C)OC(N)=O (stereo not given) | inactive |
| Cc1[nH]c(=O)c(C#N)cc1-c1ccncc1 | inactive |
| O=NN(CCCl)C(=O)NCCCl | inactive |
| NS(=O)(=O)c1cc2c(cc1Cl)NC=NS2(=O)=O | inactive |
| CC(c1cc2ccccc2s1)N(O)C(N)=O (stereo not given) | inactive |
| NCCCC(N)(C(=O)O)C(F)F (stereo not given) | inactive |
| CNC[C@H](O)c1cccc(O)c1 | inactive |
| CC(C)C[C@H](NC(=O)[C@@H](O)[C@H](N)Cc1ccccc1)C(=O)O | 3.98 µM (active) |
| CCCCNc1cc(C(=O)O)cc(S(N)(=O)=O)c1Oc1ccccc1 | inactive |
| NCCc1ccc(O)c(O)c1 | inactive |
| NC[C@H](O)c1ccc(O)c(O)c1 | inactive |
| Nc1nc2c(ncn2COCCO)c(=O)[nH]1 | inactive |
| CCc1ccc(CCOc2ccc(CC3SC(=O)NC3=O)cc2)nc1 (stereo not given) | inactive |
